Bioassay records from PubChem BioAssay.
PLK1 kinase inh: PLK1 (human) kinase inhibition. P53350. recombinant PLK1 kinase, TR-FRET peptide phosphorylation. inhibition, % at 10 µM. hit rate 0.53% among 97,000;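 active means inhibition of 50% or more in the single-concentration screen; inactive means inhibition below 50%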;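 further: 0% = DMSO max control and 100% = H-89 dihydrochloride min control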
ERa SRC1 pot: enhances coactivator binding to human estrogen receptor alpha; coactivator binding (% of control), % at 25.6 µM; hit rate 1.3% among 86,000; P03372; AID 639; TR-FRET ERalpha-LBD/SRC-Cy5 coactivator binding, 2 h; 100 = basal binding, no effect; in the data active means activity above about 200%;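 further: binding measured in presence of low estradiol as agonist stimulus; 0% = peptide alone without receptor and 100% = receptor with peptide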
ERa SRC1 inh: blocks coactivator binding to human estrogen receptor alpha. P03372. TR-FRET ER-alpha LBD / SRC-1 peptide, estradiol-bound. inhibition, % at 25.6 µM. hit rate 1.7% among 86,000. AID 629; in the data active means inhibition above about 50%;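 further: 0% = receptor plus peptide control and 100% = peptide only without receptor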
Smad3 inh: inhibitors of human Smad3 transcription factor binding; TR-FRET Smad3/Dy647-FoxH1 peptide binding, europium anti-His; inhibition, % at 25 µM; P84022; hit rate 0.29% among 88,000;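 active means compounds that reduce the energy-transfer binding signal between the protein and its labelled peptide by more than half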;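 further: 0% = Smad3 plus labelled peptide maximal FRET and 100% = peptide-only background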
Target sequence (P84022 whole entry, looked up): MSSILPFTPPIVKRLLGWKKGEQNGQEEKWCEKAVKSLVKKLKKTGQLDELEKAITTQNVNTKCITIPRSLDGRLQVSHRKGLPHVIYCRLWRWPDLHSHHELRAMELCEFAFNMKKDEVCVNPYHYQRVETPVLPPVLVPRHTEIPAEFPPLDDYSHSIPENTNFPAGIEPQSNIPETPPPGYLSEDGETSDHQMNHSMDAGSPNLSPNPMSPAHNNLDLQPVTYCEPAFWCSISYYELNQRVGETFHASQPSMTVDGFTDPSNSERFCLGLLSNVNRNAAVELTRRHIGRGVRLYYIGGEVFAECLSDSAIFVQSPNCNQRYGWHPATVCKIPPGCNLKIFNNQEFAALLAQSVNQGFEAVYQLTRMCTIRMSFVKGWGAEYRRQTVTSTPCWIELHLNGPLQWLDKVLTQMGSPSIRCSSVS
ERb coact inh: ER-beta (human) coactivator binding inhibition; Q92731; TR-FRET ER-beta LBD / SRC1-Cy5 peptide binding; receptor agonist-loaded with 1 µM estradiol; inhibition, % at 25.6 µM; hit rate 1.3% among 86,000;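 active means compounds whose percent inhibition of the receptor-coactivator binding signal exceeds about 50% in the single-dose screen, limit read from the data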;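 further: 0% = receptor plus peptide wells without compound and 100% = peptide-only wells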
Plk1 PBD FP: inhibitors of human Plk1 polo box domain binding | P53350 | Plk1 PBD phosphopeptide binding, fluorescence polarization | inhibition, %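 (tested at about 20 µM)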 | hit rate 0.13% among 97,000 | AID 693; in the data active means inhibition above about 34%, passing the limit was not always enough
* marks the source's active call; other numbers are inactive results; . = not tested or not shown; + = active, no number; [ ] = dose if it differs, or a comment. The list is not random: actives were taken first. Their share in the collection is about 3.3%.

SMILES	PLK1 kinase inh	ERa SRC1 pot	ERa SRC1 inh	Smad3 inh	ERb coact inh	Plk1 PBD FP
CCOC(=O)c1ccc(N2C(=O)c3n[nH]c(C)c3C2c2ccccn2)cc1 (stereo not given)	-8.1	47.2	12.2	-11.9	32.0	2.0
CN(C)CC[C@@H](C(=O)C(C)(C)C)c1ccccn1	.	.	.	-7.9	.	.
COc1cccc(CNC(=O)Cn2c(=O)oc3ccccc32)c1OC	-12.0	100.5	1.9	-12.2	2.5	-11.4
COc1ccc(N2Cc3cccc(C(=O)N4CCOCC4)c3C2=O)cc1	-10.6	113.2	4.9	0.5	1.3	15.7
COc1ccccc1C(=O)Nc1nc(-c2cccs2)c(NC(C)=O)s1	-16.8	72.5	66.1*	-3.5	34.9	3.8
NC1=N[C@@H](c2ccc(Cl)cc2)N(c2ccc(S(N)(=O)=O)cc2)C(N)=N1	.	.	.	5.5	.	.
O=C(N1CCOCC1)N1CCN(Cc2ccccc2)CC1	-8.8	544.7*[fluorescence artefact?]	-5.2	-1.7	-6.2	7.2
On1c2c(c3c4nonc4ccc31)CCCC2	50.9*	79.4	-6.2	10.1	9.6	5.8
CC1(C)Cc2c(sc3c4nnnn4c4nnnn4c23)CO1	.	42.7	79.9*	11.0	6.2	.
N#[N+]c1ccc(Nc2ccccc2)cc1	.	.	.	-1.4	.	.
CCOC(=O)C1CCN(C(=O)Nc2ccc3c(c2)nc(C)n3C)CC1	-14.3	108.8	-22.2	9.8	-19.9	-24.9
CSc1nc(N)c(C#N)c(-c2ccc(Cl)cc2)c1C#N	-12.2	254.8*[fluorescence artefact?]	42.0	-9.8	33.5	-19.8
COc1cc(OC)cc(-c2nnc(SCC(=O)Nc3cc(C)on3)o2)c1	-9.2	393.4*[fluorescence artefact?]	-19.3	-14.1	-10.8	32.1
CN(C)Cc1nsc(N(C)C)n1	.	.	.	2.8	.	.
CC(=O)Nc1c2c(nn1-c1ccc(C)cc1C)CSC2	-1.9	104.4	-2.2	11.0	2.1	-11.3
CN1C(=O)COc2ccc(C(=O)c3oc4ccccc4c3-c3cnc4c(c3)COc3ccccc3-4)cc21	-16.5	317.4*[fluorescence artefact?]	15.7	-21.1	21.1	-16.7
CCOC(=O)C1C(=O)Oc2ccc3ccccc3c2C1C1CCOC1=O (stereo not given)	63.2*	84.4	9.5	-5.0	3.7	10.5
CCc1ccc(C2=Nn3c(nnc3-c3cccs3)SC2)cc1	0.9	.	.	.	.	0.7
O=C(CCN1CCN(c2ccc(Cl)cc2)CC1)Nc1ccccc1F	-5.8	100.7	5.0	-3.1	1.6	30.5
Cc1[nH]c(=O)[nH]c(=O)c1NC(=O)c1cccs1	-6.1	101.6	86.5*[fluorescence artefact?]	4.3	-5.7	-7.2
CC1(c2ccc3noc(-c4ccc(F)cc4)c3c2)OCCO1	-33.4	106.5	8.4	8.5	9.4	-3.2
COc1ccc2nc(NC(=O)C3CCCN(S(=O)(=O)c4c(C)noc4C)C3)sc2c1 (stereo not given)	.	128.5	-0.7	-2.7	83.5*[fluorescence artefact?]	.
CCOc1cc(C=C(C(=O)OC)C(=O)OC)ccc1OCc1ccc([N+](=O)[O-])cc1	-3.9	.	.	.	.	15.7
CCOC(=O)N1CCN(C(=O)c2ccc3c(=O)n(CCC4=CCCCC4)c(=S)[nH]c3c2)CC1	-13.2	207.5*	26.2	-2.0	30.9	-18.6
CCn1c(SCC(=O)Nc2ccc3c(c2)oc2ccccc23)nnc1-c1ccc(N)cc1	-3.8	66.9	74.4*	-15.4	50.1*[fluorescence artefact?]	-11.7
SMILES	PLK1 kinase inh	ERa SRC1 pot	ERa SRC1 inh	Smad3 inh	ERb coact inh	Plk1 PBD FP
NC(=O)C[C@@H](N)c1nn[nH]n1	.	.	.	3.9	.	.
O=C(CN(Cc1ccco1)C(=O)CNS(=O)(=O)c1ccc(F)cc1)NCCc1ccccc1	.	96.0	1.9	4.2	-1.6	.
Cc1cnn(-c2ccc3nnc(-c4ccc(Br)cc4)n3n2)c1	.	283.9*[fluorescence artefact?]	35.7	27.4	36.0	.
Cc1ccc2c(c1)c1cccc3c1n2CCN3CCC(N)=O	-6.4	71.8	10.6	-0.7	60.2*[fluorescence artefact?]	9.1
COC(=O)NCc1cccc(CNC(=O)OC)c1	-5.3	96.6	0.4	-0.8	-4.1	21.3
NCC(=O)Nc1ccc(Cl)cc1C(=O)c1ccc[nH]1	.	.	.	7.2	.	.
COc1ccc(OCC(=O)N2CCN(c3cccc(C(F)(F)F)c3)CC2)cc1	-6.5	77.4	13.5	-9.2	20.5	8.1
O=c1oc2ccccc2cc1-c1nc2ccccc2o1	-16.9	.	.	.	.	-15.4
O=C(O)C1CCCN(C(=O)NCc2ccccc2)C1 (stereo not given)	.	109.0	-9.2	-0.7	-10.0	.
Cn1c(=O)[nH]c(=O)c2c1nc1n2CCCN1CCc1ccccc1	-6.2	75.8	64.6*	8.4	61.9*	-16.4
O=C(Cc1cccs1)Nc1ccon1	-0.8	90.1	22.9	4.3	24.5	-1.2
COc1ccc(Cc2ccc3[nH]c(=O)cc(C)c3c2)cc1S(=O)(=O)O	.	.	.	18.8	.	.
CC(C)c1ccc(S(=O)(=O)c2n[nH]n3c2nc(=O)c2ccccc23)cc1	-15.4	105.3	-13.2	20.5	-17.7	3.9
CCCCc1ccc(-c2ccc(C)cc2O)nc1	-43.9	203.1*[fluorescence artefact?]	21.7	4.9	37.0	12.2
O=C(NNC(=O)c1ccc(SCC2CCCO2)c([N+](=O)[O-])c1)c1ccc(Cl)c([N+](=O)[O-])c1 (stereo not given)	-3.5	62.2	51.0*	13.3	18.1	16.7
COc1cc(/C=N/NC(=O)/C(=C\c2ccc([N+](=O)[O-])cc2)NC(=O)c2ccccc2)cc(OC)c1O	-3.3	50.9	52.8*[fluorescence artefact?]	12.3	10.2	-21.1
COc1ccc(N2CCCn3c2nc2c3c(=O)n(CCc3ccccc3)c(=O)n2C)cc1	.	105.3	3.1	4.3	0.8	.
O=C(O)[C@@H]1[C@H]2O[C@H]([C@@H](Br)[C@H]2Br)[C@@H]1C(=O)O	.	.	.	0.5	.	.
CC(=O)c1ccc(Nc2ncnc3c2oc2ccccc23)cc1	-4.2	346.2*[fluorescence artefact?]	45.0	46.0	46.2	7.5
CCOc1ccccc1N1CCN(S(=O)(=O)c2ccc3c4c(cccc24)C(=O)N3)CC1	-8.3	55.4	38.8	3.4	55.6*[fluorescence artefact?]	26.2
S=C1NCN2CCN(CC2)CNC(=S)C(=S)NCN2CCN(CC2)CNC1=S	.	.	.	11.2	.	.
COc1ccc(C2C=C(c3ccccc3)Nc3ncnn32)cc1 (stereo not given)	-20.9	109.0	-12.3	-7.4	85.7*[fluorescence artefact?]	-25.4
O=S(=O)(O)c1cc(N=Nc2cccc3ccccc23)c(O)c2ncccc12	.	.	.	34.8	.	.
COC(=O)c1ccc(CSc2nc(C)nc3sc(C)c(C)c23)o1	-8.3	119.2	55.4*	-1.2	42.6	0.5
Cc1cc(C)n(-c2ccc(C(=O)OCC(=O)NCc3ccco3)cc2)n1	-11.2	107.1	3.8	2.5	4.3	-11.9
CCC(Sc1ncnc2sc(C)c(C)c12)C(=O)OC (stereo not given)	-14.8	41.9	63.2*[fluorescence artefact?]	6.2	60.6*	-21.4
C[N+](C)(C)c1ccc([C@H](N)C(=O)O)cc1	.	.	.	-0.7	.	.
CC(=O)c1cc(C#N)c(SCCC(C)C)nc1C	-11.0	102.6	8.9	5.1	-4.3	21.5
CSc1ccc(Cl)c(C(=O)OCC(=O)NCc2ccco2)c1	-2.4	141.6	52.3*[fluorescence artefact?]	-2.9	47.5	-2.4
Cc1cc(C(=O)CSc2nnc(-c3cccnc3)n2-c2ccccc2F)c(C)n1C	7.6	55.3	69.9*	-0.5	31.2	-3.5
